FH mod – Identification of activators of human fumarate hydratase by quantitative high-throughput screening; AID 1347055, 2019; Fumarate hydratase, mitochondrial (Homo sapiens), P07954; actives 0.22% (n = 54,000); FH coupled MDH/diaphorase resazurin fluorescence, 15 min; Potency, µM (doses to about 79.9 µM), without a hit: at the highest dose activity change, negative = inhibition, actives largely listed as inhibitors; note: potency is the fitted concentration of half-maximal effect; % is set by controls: 0 for no effect and ±100 for the full control effect; the screen sought activators but most active calls are inhibition curves; nearly all actives have a fitted effect of over 45% in size
p53null 39C tox – selectivity test: cytotoxicity in p53 null cells, nonpermissive temperature; H1299 p53-null (neo) cells, 39C, ATPlite viability, 24 h; Potency, µM (series often up to 46.1 µM), without a hit: top-dose activity, negative = cell killing, most hits filed as cytotoxic; actives 0.97% (n = 55,000); AID 904;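 note: potency is the fitted concentration of half-maximal effect; 0% = DMSO only and -100% = full killing by 100 µM tamoxifen; nearly all actives have a fitted effect of over 50% in size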
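Temperature-shift cytotoxicity format: compound titrations on p53-null or A138V-expressing H1299 cells held 24 hr at 39C, cell ATP then measured, AC50 from Hill model.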
GALC G270D up – galactocerebrosidase G270D activity enhancement, cell-based; P54803; 145M-Twi-hGALC-G270D cells (Twitcher mouse brain line with human GALC G270D), HMU-beta-Gal fluorescence, 48 h; Potency, µM (titrated, usually from 57.5 µM), most hits filed as activators; actives 0.1% (n = 45,000); note: potency is the fitted concentration of half-maximal effect; 0% is about no effect; nearly all actives have a fitted effect of over 65% in size
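Live 145M-Twi cells (Twitcher mouse brain-derived, GALC-null) stably expressing human GALC-G270D, with a wild-type GALC line, were compound-treated. Residual GALC activity was then read as fluorescence from 0.1 mM final HMU-β-gal at pH 5.2; higher signal means activation.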
p53null 32C tox – p53 null cell cytotoxicity, permissive temperature; H1299-neo p53 null cells, ATP luminescence, 24 h, 32C; Potency, µM (titrated, usually from 46.1 µM), for inactives: at the highest dose activity change, negative = cytotoxicity, usual class: cytotoxic; actives 0.62% (n = 55,000);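 note: potency is the fitted concentration of half-maximal effect; 0% = DMSO only and -100% = full killing by 100 µM tamoxifen; nearly all actives have a fitted effect of over 55% in size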
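Cytotoxicity: H1299-neo (no p53), 32C, 24 h treatment. Concentrations up to 46 uM. Readout cellular ATP, luminescence. Normalization to DMSO basal and tamoxifen 100 uM maximal kill.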
NTMT1 inhibitor – inhibitors of human N-terminal methyltransferase NTMT1; actives 2.5% (n = 59,000); Potency, µM (series often up to 114 µM), for inactives: top-dose activity change, negative = inhibition, most hits filed as inhibitors; NTMT1 MTase-Glo SAH luminescence, purified enzyme; AID 1645870;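 note: potency is the fitted concentration of half-maximal effect; plate controls were DMSO vehicle for no effect and no enzyme for full effect; nearly all actives have a fitted effect of over 65% in size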
Target sequence (Q9BV86 whole entry, looked up): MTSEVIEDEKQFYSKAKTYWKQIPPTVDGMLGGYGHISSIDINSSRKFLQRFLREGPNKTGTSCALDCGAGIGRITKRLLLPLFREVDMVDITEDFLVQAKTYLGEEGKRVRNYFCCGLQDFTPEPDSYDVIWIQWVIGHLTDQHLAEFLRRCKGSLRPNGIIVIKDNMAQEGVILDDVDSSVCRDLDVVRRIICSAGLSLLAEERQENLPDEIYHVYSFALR
DYRK1A KinaseGlo – human DYRK1A kinase inhibition by ATP depletion readout; shares compounds with NTMT1 inhibitor; recombinant DYRK1A, Kinase-Glo ATP depletion luminescence; Potency, µM (highest dose often 76.9 µM), for inactives: top-dose activity change, negative = inhibition, actives largely listed as inhibitors; actives 80% (n = 100); AID 2705
CLK4 inh – confirmation of human CLK4 kinase inhibitors, SAR round 2; shares compounds with NTMT1 inhibitor; recombinant Clk4, Kinase-Glo ATP luminescence, 4.5 h; Potency, µM (titrated, usually from 76.9 µM), for the others: top-dose activity, negative = inhibition, usual class: inhibitors; actives 90% (n = 90); AID 493204
Sfp PPTase inh – Sfp PPTase inhibition, chemistry optimization | shares compounds with NTMT1 inhibitor | purified Sfp PPTase enzyme activity, qHTS | Potency, µM (titrated, usually from 114 µM), inactives show at the top dose activity change, negative = inhibition, actives largely listed as inhibitors | actives 78% (n = 230)
Bsub HM489 growth – reduces growth of B. subtilis HM489 strain; B. subtilis HM489 (acpS-) growth, BacTiter-Glo, 5 h; shares compounds with NTMT1 inhibitor; actives 50% (n = 220); Potency, µM (series often up to 114 µM), inactives show top-dose activity change, negative = inhibition, usual class: inhibitors
Sfp PPTase gel – inhibits B. subtilis Sfp PPTase in gel assay | purified Sfp PPTase, gel-based product detection | Potency, µM (doses to about 250 µM), for the others: top-dose activity change, negative = inhibition, most hits filed as inhibitors | shares compounds with NTMT1 inhibitor | actives 54% (n = 220)
Sfp inh SAR2 – inhibitors of Bacillus subtilis Sfp PPTase, SAR round 2 | Potency, µM (top dose mostly 57.1 µM), without a hit: top-dose activity change, negative = inhibition, actives largely listed as inhibitors | AID 602370 | shares compounds with NTMT1 inhibitor | purified Sfp enzyme, PPTase activity, qHTS | actives 87% (n = 230)
hGST A1-1 inh – inhibits hGST A1-1 in Sfp inhibitor counter-screen. shares compounds with NTMT1 inhibitor. hGST A1-1 enzyme activity counter-screen, qHTS. Potency, µM (series often up to 114 µM), for inactives: at the top dose activity change, negative = inhibition, most hits filed as inhibitors. 55 tested, under 10 active. AID 602391
HSD17B4 counter – inhibits human HSD17B4, off-target for HPGD inhibitors; shares compounds with NTMT1 inhibitor; purified HSD17B4, estradiol/NAD+, NADH fluorescence; Potency, µM (titrated, usually from 57.1 µM), inactives show top-dose activity change, negative = inhibition, most hits filed as inhibitors; actives 10% (n = 230)
ALDH1A1 inh – inhibits human ALDH1A1, off-target for HPGD inhibitors | shares compounds with NTMT1 inhibitor | actives 93% (n = 230) | Potency, µM (highest dose often 57.1 µM), inactives show at the top dose activity change, negative = inhibition, usual class: inhibitors | recombinant ALDH1A1, NADH fluorescence, propionaldehyde/NAD+
Target sequence (P00352 whole entry, looked up): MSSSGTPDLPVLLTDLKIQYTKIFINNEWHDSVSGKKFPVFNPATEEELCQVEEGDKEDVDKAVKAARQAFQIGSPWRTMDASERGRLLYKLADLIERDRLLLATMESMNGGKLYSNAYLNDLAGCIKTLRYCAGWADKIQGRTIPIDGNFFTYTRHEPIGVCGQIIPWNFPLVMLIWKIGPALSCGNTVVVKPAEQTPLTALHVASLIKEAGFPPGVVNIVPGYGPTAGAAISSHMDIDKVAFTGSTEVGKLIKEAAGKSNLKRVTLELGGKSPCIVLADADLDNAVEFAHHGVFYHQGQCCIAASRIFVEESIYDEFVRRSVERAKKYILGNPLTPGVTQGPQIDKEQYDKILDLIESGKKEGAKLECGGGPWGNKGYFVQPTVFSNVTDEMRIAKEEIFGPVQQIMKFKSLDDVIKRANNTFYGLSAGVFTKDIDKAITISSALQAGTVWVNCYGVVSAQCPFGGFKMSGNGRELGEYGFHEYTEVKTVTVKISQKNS
NNMT counter – counter-screen for NTMT1 inhibitors: human NNMT inhibition | AID 1645878 | shares compounds with NTMT1 inhibitor | NNMT MTase-Glo luminescence, SAH detection | Potency, µM (highest dose often 57.1 µM), without a hit: top-dose activity, negative = inhibition, most hits filed as inhibitors | actives 10% (n = 120)
* hit, by the source's call; i = inactive; ? = inconclusive; . = not tested or not shown; [ ] = another dose, or the depositor's remark. Shown is part of a subset that was picked to be rich in hits. Calls come from the whole dose curve; as a rule, active = well fitted curve in the direction sought with a large enough effect; inconclusive = small, poorly fitted or top-dose-only effect, or another doubt; inactive = no such curve, though single readings can be large; an effect the other way counts as inactive or inconclusive.

SMILES	FH mod	p53null 39C tox	GALC G270D up	p53null 32C tox	NTMT1 inhibitor	others
CN=c1nc(-c2ccccc2)n(-c2ccccc2)s1	?	.	.	.	.	NNMT counter=22.4µM*
COc1ccc(C2Nc3ccccc3C(=O)N2Cc2ccccc2)cc1COc1c(C)cc(NC(C)=O)cc1C (configuration not stated)	.	.	.	.	3.4%
c1nc(NCCc2cnc[nH]2)c2cc(-c3ccoc3)ccc2n1	.	.	.	.	-2.0%	DYRK1A KinaseGlo=4.12µM*
C=C1CC23CC(=O)C4C(CO)(CO)CCCC4(C)C2CCC1C3 (configuration not stated)	2.0%[53.3 µM]	.	.	.	-6.4%[29.8 µM]
CC(C)C(=O)OC[C@@]1(N=[N+]=[N-])O[C@@H](n2ccc(N)nc2=O)[C@H](OC(=O)C(C)C)[C@@H]1OC(=O)C(C)C	0.1%	.	.	.	2.5%
CCOc1ccc(N2CC(c3nc4ccccc4n3CCOc3ccccc3OC)CC2=O)cc1 (configuration not stated)	-24.1%	-10.4%	i	14.4%	2.8%
CC1(C)CCC2(CC1)N[C@@H](C(=O)N[C@@H]1CC[C@@H](C(N)=O)OC1)[C@H](c1ccnc(Cl)c1F)[C@]21C(=O)Nc2cc(Cl)ccc21	.	.	.	.	-5.1%
CCN(CC)CCCNC(=O)c1ccc(Cn2c(SCc3ccccc3)nc3cccnc32)cc1	4.6%	?	i	?	?
Cc1ccc(NC(=O)N2CCN(c3ccc(Cl)c(Cl)c3)CC2)cc1	-26.9%	?	i	5.1%	1.3%
Cc1ccc(-n2c(C)cc(-c3nnc4n3CCCCC4)c2C)cc1	.	.	.	.	3.1%	HSD17B4 counter=7.0%;ALDH1A1 inh=?
NC(=O)c1cccc(-c2cc(OC(=O)NC3CCCCC3)ccc2O)c1	-11.6%	.	.	.	?	NNMT counter=-18.0%
CC(O)c1ccc(-c2ccc3ncnc(NCCc4cnc[nH]4)c3c2)o1 (configuration not stated)	.	.	.	.	?	CLK4 inh=1.46µM*
Cc1cc(Nc2cccc(C(F)(F)F)c2)ncn1	-4.9%	-12.4%	i	-4.9%	-17.9%
Cc1cc(NS(=O)(=O)c2cc3c(cc2F)NC(=O)CC3)ccc1Cl	.	.	.	.	-8.3%
Cc1ccc(CN(C)c2ncnc3ccc(-c4ccc(C(=O)O)o4)cc23)o1	.	.	.	.	2.0%	CLK4 inh=0.519µM*
CCN(CC)S(=O)(=O)c1ccc2c(c1)c(=O)c(C(=O)NCc1ccccc1)cn2C	-3.8%	13.0%	i	8.3%	6.1%
Cc1ccnc(NC(=S)N2CCN(c3cccc(C(F)(F)F)c3)C2)c1	.	.	.	.	-10.7%[57.5 µM]	Sfp PPTase inh=3.5%;Bsub HM489 growth=-28.1%;Sfp PPTase gel=?;Sfp inh SAR2=0.81µM*;HSD17B4 counter=-8.2%;ALDH1A1 inh=21.5µM*
Cc1occc1-c1ccc2ncnc(NCCc3cnc[nH]3)c2c1	.	.	.	.	?	DYRK1A KinaseGlo=9.23µM*
Cc1ccc(CNc2ncnc3ccc(-c4ccoc4)cc23)o1	.	.	.	.	-5.5%	DYRK1A KinaseGlo=6.54µM*
Cc1cc(-c2nnc3n2CCCCC3)c(C)n1-c1cccc(C(F)(F)F)c1	.	.	.	.	9.5%	HSD17B4 counter=9.6%;ALDH1A1 inh=?
CSc1cnc(-c2ccccc2C(C)C)nc1NCc1ccc(-c2cccnc2)cc1	.	.	.	.	12.3%
Nc1ncnc2c1nc(N)n2[C@@H]1O[C@H](CO)[C@@H](O)[C@H]1O	-1.1%	.	.	.	125.4%[57.5 µM]	NNMT counter=18.6%
CCC(CC)C(c1ccc(Nc2nc3ccccc3s2)cc1)n1cncn1 (configuration not stated)	-22.8%	.	.	.	-3.2%[57.5 µM]
CCOC(=O)c1ccoc1-c1ccc2ncnc(NCCc3cnc[nH]3)c2c1	.	.	.	.	-8.7%	DYRK1A KinaseGlo=?
CC[N+]1(C/C2=C/CCCCCC2)CCC(NC(=O)C2c3cc(Cl)ccc3Oc3ccc(Cl)cc32)CC1 (configuration not stated)	1.8%	.	.	.	?	NNMT counter=?
COc1cc(C(CC(=O)Nc2ccc(C)c(F)c2)N2Cc3ccccc3C2=O)cc(OC)c1OC (configuration not stated)	3.2%	12.1%	i	0.9%	5.2%
Cc1cc(C)nc(NC(=S)N2CCN(c3noc4ccccc34)CC2)c1	.	.	.	.	?	Sfp PPTase inh=3.32µM*;Bsub HM489 growth=?;Sfp PPTase gel=-66.8%;Sfp inh SAR2=2.89µM*;HSD17B4 counter=-18.3%;ALDH1A1 inh=17.1µM*
Cc1ccc(C)c(N2CCN(C(=O)NCc3noc4ccccc34)CC2)c1	-7.2%	-10.3%	i	-5.9%	-2.2%
